Bioassay records as filed in PubChem BioAssay.
Sampled rows, rich in hits. Any-hit rate of the full collection: about 12%.
BAZ2B block – qHTS Assay for Inhibitors of BAZ2B; Bromodomain adjacent to zinc finger domain protein 2B (Homo sapiens), Q9UIF8; AlphaScreen BAZ2B-H3K14Ac peptide displacement; Potency, µM (doses to about 114 µM), for the others: at the top dose activity change, negative = inhibition, hits mostly inhibitors; hit rate 4.4% among 360,000; AID 504333, 2011; also: % is scaled to controls: 0 for no effect and ±100 for the full control effect; nearly all actives have a fitted effect of over 60% in size
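Inhibition is scored as reduced AlphaScreen emission. The BAZ2B/b-H3(5-23)K14Ac complex (50 nM each) in PBS pH 7.4, 0.01% Tween-20 meets compound (up to 110 uM) for 30 min at RT before bead addition.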
Sfp PPTase inh – qHTS Assay for Inhibitors of Bacillus subtilis Sfp phosphopantetheinyl transferase (PPTase). 4'-phosphopantetheinyl transferase ffp (Bacillus subtilis), Q9F4F7. Biochemical Sfp PPTase activity, qHTS. Potency, µM, inactives show largest response in the series, negative = inhibition, hits mostly inhibitors. hit rate 3.5% among 310,000. AID 1490, 2009;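 also: the enzyme is Sfp with the accession as filed and its product quenches rhodamine fluorescence; 0% = enzyme reaction without inhibitor and -100% = no enzyme wells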
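Fluorescence-quenching assay with 15 nM Sfp, 5 uM rhodamine-CoA and 12.5 uM BHQ-2-labelled ybbR peptide in pH 7.6 Hepes/MgCl2 buffer. Enzyme was pre-incubated with compound for 15 min at room temperature. Rate was taken from the 30-min fluorescence change (525/598 nm).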
G9a block – qHTS Assay for Inhibitors of Histone Lysine Methyltransferase G9a. Histone-lysine N-methyltransferase EHMT2 (Homo sapiens), Q96KQ7. G9a H3K9 monomethylation, AlphaScreen, 2 h. Potency, µM (highest dose often 102 µM), without a hit: at the top dose activity, negative = inhibition, most hits filed as inhibitors. hit rate 8.8% among 350,000. AID 504332, 2011; also: % is scaled to controls: 0 for no effect and ±100 for the full control effect; nearly all actives have a fitted effect of over 75% in size
Target sequence (Q96KQ7 913-1193 limits assumed): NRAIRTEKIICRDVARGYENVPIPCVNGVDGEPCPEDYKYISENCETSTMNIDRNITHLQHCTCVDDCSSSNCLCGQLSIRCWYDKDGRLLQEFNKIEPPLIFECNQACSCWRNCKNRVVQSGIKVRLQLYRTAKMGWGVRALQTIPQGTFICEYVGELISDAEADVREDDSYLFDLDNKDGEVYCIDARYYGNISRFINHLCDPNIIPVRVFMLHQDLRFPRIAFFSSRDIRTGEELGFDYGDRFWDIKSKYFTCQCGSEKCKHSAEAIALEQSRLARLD
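AlphaScreen detection with an anti-monomethyl H3K9 antibody quantified product after a 2 h room-temperature reaction containing 500 nM biotinylated H3K9 peptide, 20 µM SAM and 20 nM enzyme, which had been preincubated 15 min with compound.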
HP1b chromo inh – HTS for Inhibitors of HP1-beta Chromodomain Interactions with Methylated Histone Tails; Chromobox protein homolog 1 (Homo sapiens), P83916; AlphaScreen HP1-beta / biotin-H3K9me3 peptide binding; Potency, µM (top dose mostly 114 µM), inactives show at the top dose activity change, negative = inhibition, usual class: inhibitors; hit rate 0.56% among 390,000; AID 540317, 2011; also: nearly all actives have a fitted effect of over 70% in size
Target sequence (P83916 whole entry, looked up): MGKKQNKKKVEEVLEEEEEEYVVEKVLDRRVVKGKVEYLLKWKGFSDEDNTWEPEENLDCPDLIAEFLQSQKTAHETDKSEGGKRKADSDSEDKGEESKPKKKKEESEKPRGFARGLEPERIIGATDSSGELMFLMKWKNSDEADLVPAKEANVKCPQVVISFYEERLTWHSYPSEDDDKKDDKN
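HP1-beta protein (50 nM final) preincubated 30 min at room temperature with biotinylated H3(1-18)K9me3 peptide (50 nM) in PBS pH 7.4, 0.01% Tween-20, then compound added for 30 min. AlphaScreen streptavidin donor/nickel chelate acceptor beads (10 ug/mL final), 30 min dark, luminescence read.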
L3MBTL1 block – qHTS Assay for the Inhibitors of L3MBTL1; hit rate 0.66% among 230,000; Potency, µM (series often up to 57.1 µM), without a hit: at the top dose activity, negative = inhibition, usual class: inhibitors; Lethal(3)malignant brain tumor-like protein 1 (Homo sapiens), Q9Y468; AlphaScreen L3MBTL1–H3K9me1 peptide binding; AID 485360, 2010; also: % is scaled to controls: 0 for no effect and ±100 for the full control effect; nearly all actives have a fitted effect of over 60% in size
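L3MBTL1 (50 nM) pre-complexed 30 min with biotinylated H3(1-15)K9me1 peptide (75 nM), then compounds added for 30 min at room temperature; AlphaScreen streptavidin donor/nickel chelate acceptor beads (10 ug/mL final) read after 30 min dark incubation.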
JMJD2A Tudor – qHTS Assay for Inhibitors of JMJD2A-Tudor Domain; hit rate 4.4% among 390,000; AlphaScreen JMJD2A-Tudor / H3K4me3 peptide binding; AID 504339, 2011; Potency, µM (titrated, usually from 114 µM), for the others: at the highest dose activity change, negative = inhibition, hits mostly inhibitors; Lysine-specific demethylase 4A (Homo sapiens), O75164; also: % is scaled to controls: 0 for no effect and ±100 for the full control effect; nearly all actives have a fitted effect of over 50% in size
Starred values were filed as active, the others as inactive; ? = inconclusive; . = no result given; [ ] = remark or other dose. Calls follow the shape of the dose curve; as a rule, active = well fitted curve in the direction sought with a large enough effect; inconclusive = small, poorly fitted or top-dose-only effect, or another doubt; inactive = no such curve, though single readings can be large; an effect the other way counts as inactive or inconclusive. Potency is read from the fitted curve at half-maximal effect.

SMILES	BAZ2B block	Sfp PPTase inh	G9a block	HP1b chromo inh	L3MBTL1 block	JMJD2A Tudor
COC(=O)c1c(NC(=O)c2ccco2)sc2c1CCN(C(C)C)C2	-25.4%	4.6%	31.6µM*	40.9%	.	-12.4%
O=C(Nc1cccnc1)C(Cc1ccccc1)n1cccc1 (stereo unspecified)	?	-12.8%	50.1µM*	0.8%	-10.3%	-17.7%
Cc1cc(Cl)ccc1-n1c(CCC(=O)O)ccc1-c1cccs1	44.7µM*	.	?	-14.0%	.	?
CCCNS(=O)(=O)c1ccc(NC(=O)c2ccccn2)cc1	0.3%	-5.0%	-7.5%	16.3%	-3.8%	20µM*
CCc1ccc(NCc2cc3cc4c(cc3n(CC(=O)Nc3ccc(C)cc3)c2=O)OCO4)cc1	?	.	?	32.3%	.	-11.0%
CCC1Nc2ncnc(N3CCOCC3)c2N(Cc2ccc(OC)cc2)C1=O (stereo unspecified)	.	.	.	28.6%	6.7%	56.2µM*
Cc1cccc(S(=O)(=O)N2CCN(c3nc(-c4cccs4)nc4ccccc34)CC2)c1	.	.	.	39.1%	.	-14.3%
COc1cc(OC)c2c(=O)c(O)c(-c3ccc(OC)c(OC)c3)oc2c1	.	15.9%	.	.	.	.
CC1(C)Cc2c(C#N)c(N3CCN(C(=O)c4ccccc4)CC3)nc(-c3ccco3)c2CS1	50.1µM*	20µM*	14.1µM*	-1.5%	?	-33.9%
CCOC(=O)c1c(-c2ccc(C)o2)csc1NC(=S)NC(=O)c1ccccc1Br	-9.5%	3.55µM*	31.6µM*	?	-5.2%	?
NC(=O)c1cc([N+](=O)[O-])ccc1NCCc1ccccc1	-32.7%	0.4%	10.5%	3.5%	-7.5%	-19.9%
O=C(Cc1csc(-c2ccccc2)n1)NCc1ccc(F)cc1	6.1%	6.3%	44.7µM*	36.1%	-6.1%	5.9%
Cc1n[nH]c(C)c1Sc1ccccc1N=Cc1cc(Cl)cc([N+](=O)[O-])c1O	-9.7%	13.7%	?	-10.6%	.	?
COC(=O)CN1C(=S)N(C)C(=O)/C1=C/c1cccs1	-19.4%	27.0%	-1.5%	34.0%	-1.1%	-12.4%
CC(C)(C)C1CCc2c(sc(NC(=O)Cn3nnc(-c4ccccc4F)n3)c2C#N)C1 (stereo unspecified)	-22.3%	.	2.4%[59 µM]	5.1%	.	-25.0%
CCCC[C@]12Cc3ccccc3[C@H](O1)C1=C(O2)C(=O)c2ccccc2C1=O	4.8%[22.9 µM]	12.2%	18.6%[2.33 µM]	.	.	.
COc1ccc(OC)c(/C=C2\SC(=S)N(NS(=O)(=O)c3ccccc3)C2=O)c1	39.8µM*	1.4%	-37.4%[12.7 µM]	-2.7%	.	?
COc1cc2c(cc1OC)C(=O)OC2	.	13.4%	.	.	.	.
CCN(c1ccccc1)S(=O)(=O)c1ccc(NC(=O)c2cc(=O)c3cc(C)c(C)cc3o2)cc1	0.6%	.	2.2%[59 µM]	18.6%	.	-9.0%
CC/C(=C\C(=O)c1ccncc1)Nc1ccc(Br)cc1	50.1µM*	-14.0%	?	?	.	?
O=C(CCN1C(=O)/C(=C\C=C\c2ccccc2)SC1=S)Nc1ccccc1C(=O)O	-11.1%	21.3%	72.7%	?	.	44.7µM*
NC(=O)C[C@@H](N)C(=O)O	.	2.7%	36.7%[59 µM]	.	.	.
O=C(NCc1ccco1)c1nn2c(C(F)(F)F)cc(-c3cccs3)nc2c1Br	?	20µM*	50.1µM*	17.8%	.	-26.4%
COc1ccc(C(=O)CCC(=O)N2CCN(c3ccc(C)cc3)C(C)C2)cc1 (stereo unspecified)	-34.8%	9.1%	?	-3.5%	.	-28.3%
